The record followed here is PubChem BioAssay.

Each structure is given as a SMILES string. For part of these data: Entries with a potency or affinity are not part of this list. Inconclusive results are not listed. The list shows a part of the results. Calls of active or inactive are those of the source. Unless noted, the rule behind the calls is not given here.

Assay [1] in a line: non-specific cell cytotoxicity, dose response, cytotoxicity control for PAX8 inhibitor project, plate reader, dry powder samples (AID 743021).
A short description of assay [2]: IGROV1 ovarian cancer cell cytotoxicity, dose response, PAX8 inhibitor project, plate reader, dry powder samples (AID 743043).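 Note: more negative means fewer viable cells or more cytotoxicity.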
Assay [3] can be described thus: IOSE-T80 ovarian epithelial cell cytotoxicity, dose response, cytotoxicity control for PAX8 inhibitor project, plate reader, dry powder samples (AID 743045).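 Note: 0% = neutral control median and -100% = positive control median; more negative values mean more cell killing.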
Assay [4] can be described thus: A2780 ovarian cancer cell cytotoxicity, dose response, cytotoxicity control, plate reader, dry powder samples (AID 743046).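 Note: 0% = neutral control wells and -100% = cytotoxic reference compound.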
A short description of assay [5]: Ring1 mRNA increase in mouse ESCs, confirmation, esBAF inhibitor project, cell-based, mouse ESC, RT-qPCR, cherry-pick (AID 743176;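 active = Ring1 gene expression raised more than 2-fold over untreated cells in both replicates at either tested dose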;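 note: Ring1 transcript normalised to actin housekeeping signal by TaqMan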). The note with it: mouse ESC E14, Ring1 mRNA RT-qPCR fold change, stronger effect = higher value. (In general: In qPCR the cycle at which signal appears reflects the starting amount.)
The nature of assay [6]: Fgf4 mRNA decrease in mouse ESCs, confirmation, esBAF inhibitor project, cell-based, mouse ESC, RT-qPCR, cherry-pick (AID 743177;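 active = Fgf4 expression under 0.8 fold of control in both repeat measurements at one or both tested doses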;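 note: Fgf4 transcript normalised to actin in duplex TaqMan qPCR; cells exposed to compound for 24 h before lysis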). As to conditions: mouse ESC E14, Fgf4 mRNA qPCR fold change, stronger effect = lower value.
The nature of assay [7]: esBAF inhibition via Bmi1 de-repression, confirmation, cell-based, RT-qPCR, mouse ESC, single point, cherry-pick (AID 743180;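 active = Bmi1 expression fold change above 6 at either tested concentration, seen in replicate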). As to conditions: mouse ESC E14, Bmi1 mRNA qPCR fold, stronger effect = higher value.
Assay [8] can be described thus: A549 cell cytotoxicity, cytotoxicity control, plate reader, single point, cherry-pick (AID 743188). The note with it: at 25 µM.
Assay [9] can be described thus: HepG2 cell cytotoxicity, cytotoxicity control, plate reader, single point, cherry-pick (AID 743189; in the data active = activity change below about -50%). As to conditions: at 25 µM, stronger effect = lower value.
Assay [10] can be described thus: HEK293 cell cytotoxicity, cytotoxicity control, plate reader, single point, cherry-pick (AID 743190; in the data active = activity change below about -38%, passing the limit was not always enough). As to conditions: at 25 µM.
Assay [11] can be described thus: NIH:OVCAR-3 ovarian cancer cell cytotoxicity, dose response, PAX8 inhibitor project, plate reader, dry powder samples (AID 743044). The note with it: max activity: at 35 µM, stronger effect = lower value unless noted.
Assay [12] in a line: A549 cell cytotoxicity, dose response, cytotoxicity control, plate reader, cherry-pick, antagonist series (AID 743412).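 Note: 0% = neutral control wells and -100% = positive control wells.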
Assay [13] is described as follows: HepG2 cell cytotoxicity, dose response, cytotoxicity control, plate reader, cherry-pick, antagonist series (AID 743416).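 Note: 0% = neutral control wells and -100% = positive control wells.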
Assay [14] in a line: cytotoxicity in OVCAR8 ovarian cancer cells, dose response, PAX8 project, cell-based, plate reader, dry powder samples (AID 743197).

For the compound `CN1c2ccccc2N(C)C1(C)c1ccccc1`, in assay [1], the compound was classed as inactive.

As to `COC(=O)[C@@]1(CCS(=O)(=O)c2ccccc2)N=C(c2ccc(OCCCO)cc2)O[C@H]1c1ccccc1`, the compound was called inactive in assay [1], in [2], in assay [3] and in [4].

Consider `Brc1ccc(-n2cc(-c3ccccc3)c3c(NN4CCOCC4)ncnc32)cc1`, for which the call in [1] was inactive.

With `COc1ccc(C(=O)CCc2ccccc2O)c(OC)c1`, the fold change in [5] (Ring1 fold increase, at 7 µM) was 1.29; in [5] (at 33 µM), 1.23 (inactive); in assay [7] (Bmi1 de-repression, at 7 µM) it was 1.55; in assay [7] (at 33 µM), 1.13 (inactive). Moreover, the Fgf4 expression fold change is 0.836 in [6] (Fgf4 expression, at 7 µM) and 0.979 (inactive) in [6] (at 33 µM). Further, the cell viability change % (negative = cytotoxic) in assay [8] is -6.31% (inactive). Besides, the values for the activity change, negative = inhibition in assay [9] and in [10] were -33.9% (inactive) and 14.9% (inactive), respectively.

Regarding `Cc1c(Nc2cc(Cl)c3nonc3c2[N+](=O)[O-])c(=O)n(-c2ccccc2)n1C`, the call in assay [1] was inactive.

Consider `C[C@@H]1CN([C@H](C)CO)C(=O)c2cc(NS(=O)(=O)c3ccccc3)ccc2O[C@@H](C)CCCCO[C@@H]1CN(C)Cc1ccc(C(F)(F)F)cc1`, for which, in assay [3], the call was inactive.

On to `Cc1cc(C2=NNC(=NC3CC3)SC2)c(C)n1-c1ccccc1F`, for which, in assay [1], the compound was called inactive.

For `O=C1c2cccc3cc([N+](=O)[O-])cc(c23)C(=O)N1CCN1CCCC1`, the compound was classed as inactive in [1].

Consider `O=C(CCCN1C(=O)/C(=C\c2cccc(Br)c2)SC1=S)Nc1ccccn1`, for which the compound was called inactive in [1] and in [4].

As to `COCC(=O)N1[C@H](CO)[C@H](c2ccc(-c3cccnc3)cc2)[C@@H]1C#N`, the outcome in assay [1], in [2], in [11], in [3] and in [4] was inactive.

As to `N#C[C@H]1[C@@H](c2ccc(C#Cc3cccc(F)c3)cc2)[C@@H](CO)N1C(=O)C1CCCC1`, the call in assay [11] and in assay [3] was inactive.

As for `O=C1CN(C(=O)Cn2ncc(Cl)c(Cl)c2=O)c2ccccc2N1`, the result in assay [1] was inactive.

In the case of `N#C[C@@H]1[C@@H](c2ccc(C#Cc3ccccc3F)cc2)[C@@H](CO)N1C(=O)C1CCCC1`, the compound was called inactive in [4].

With `CC(C)c1cc(C(=O)OCC(=O)N2CCN(C(=O)c3ccco3)CC2)c(O)c(C(C)C)c1`, the outcome in assay [1], in assay [2], in [3] and in assay [4] was inactive.

Take `CC(C)(C)NC(=O)Cn1nnc(-c2ccccc2Cl)n1`: the fold change in assay [5] (Ring1 fold increase, at 7 µM) is 1.18; in [5] (at 33 µM), 1.12 (inactive); in assay [7] (Bmi1 de-repression, at 7 µM), 1.16; in assay [7] (at 33 µM), 1.15 (inactive). Further, the Fgf4 expression fold change is 0.977 in [6] (Fgf4 expression, at 7 µM) and 0.933 (inactive) in assay [6] (at 33 µM). The cell viability change % (negative = cytotoxic) in [8] was -11.9% (inactive). Further, the activity change, negative = inhibition in [9] is -3.1% (inactive); in assay [10], -13.6% (inactive).

As to `COc1ccc(C)cc1NS(=O)(=O)c1ccc(-c2cnc(C3CC3)o2)cc1`, in assay [1], the outcome was inactive.

For `Cn1nnnc1Sc1ncnc2scc(-c3cccc(S(C)(=O)=O)c3)c12`, in assay [1], the compound was called inactive.

`N#C[C@H]1[C@@H](c2ccc(C3=CCCC3)cc2)[C@@H](CO)N1C(=O)NC1CCCCC1`: the outcome in [1], in assay [2], in assay [11] and in assay [4] was inactive.

Turning to `CCCC(=O)NC(c1ccc(C(C)C)cc1)c1ccc2cccnc2c1O` (stereo unspecified), in assay [1], the compound was classed as inactive.

Consider `CN(C(=O)OC(C)(C)C)c1ccc(-c2nc3ccccc3s2)cc1`, for which the result in [1] and in assay [12] was inactive.

Turning to `N#C[C@@H]1[C@@H](c2ccc(C3=CCCCC3)cc2)[C@@H](CO)N1C(=O)NC1CCCCC1`, the outcome in assay [1], in assay [2], in assay [11], in assay [3] and in assay [4] was inactive.

With `CC(=O)NC(c1ccc(Cl)cc1)c1ccc2cccnc2c1O` (stereo unspecified), the outcome in assay [1] was inactive.

With `COc1ccc(CCNc2nnc(Sc3nnnn3-c3ccccc3)s2)cc1OC`, in assay [1], the result was inactive.

On to `CCc1sc(C(=O)N2CCN(CC(=O)Nc3cccc(F)c3)CC2)cc1C`, for which the fold change was 1.14 in assay [5] (Ring1 fold increase, at 7 µM); 1.01 (inactive) in assay [5] (at 33 µM); 1.34 in assay [7] (Bmi1 de-repression, at 7 µM); 1.56 (inactive) in [7] (at 33 µM). Besides, the Fgf4 expression fold change in assay [6] (Fgf4 expression, at 7 µM) is 1.11; in assay [6] (at 33 µM) it was 0.972 (inactive). In addition, the cell viability change % (negative = cytotoxic) in assay [8] is 0.0417% (inactive). In addition, the activity change, negative = inhibition was -21.7% (inactive) in assay [9] and -24% (inactive) in assay [10].

For the compound `COc1ccccc1C#Cc1ccc([C@H]2[C@@H](CO)N(C(=O)C3CCCC3)[C@H]2C#N)cc1`, the call in [3] and in assay [4] was inactive.

Turning to `Cc1cc(C(C)(C)C)cc(C)c1Cn1c2[n+](c3ccc(C(F)(F)F)cc31)CCCCC2`, in assay [1], the compound was classed as inactive.

As to `COc1cccc(C#Cc2ccc([C@@H]3[C@@H](C#N)N(C(=O)C4CCCC4)[C@@H]3CO)cc2)c1`, the outcome in assay [1], in assay [2], in [11], in assay [3] and in [4] was inactive.

As to `Oc1cccc2cc(Nc3ccccc3)cnc12`, the outcome in assay [1] was inactive.

On to `C=C(C(=O)c1ccccc1)C(C(=C)C(=O)c1ccccc1)c1ccc(OC)cc1`, for which the compound was called inactive in assay [1].

In the case of `N#C[C@H]1N[C@H](CO)[C@@H]1c1ccc(C#Cc2ccccc2F)cc1`, the outcome in [1], in assay [3] and in assay [4] was inactive.

In the case of `O=C(Nc1ccc(OCC(F)(F)C(F)F)c(C(F)(F)F)c1)c1ccccc1O`, the result in assay [1], in assay [3] and in assay [4] was inactive.

`O=C(O)c1cccc(COc2ccc3c(c2)CCC3)c1`: the outcome in [1] and in assay [13] was inactive.

On to `Cn1c(CCN2CCCC2)nc2cc(NS(=O)(=O)c3ccc(Cl)cc3)ccc21`, for which the compound was classed as inactive in assay [1], in assay [3] and in assay [4].

Regarding `Cc1ccc2c(c1)c1c3n2CCN(CC(N)=O)C3CCC1` (stereo unspecified), the compound was classed as inactive in assay [1].

As to `C[C@@H]1CN([C@@H](C)CO)S(=O)(=O)c2ccc(C#CC3CCCC3)cc2O[C@H]1CN(C)Cc1cccnc1`, the outcome in [2], in assay [3] and in [14] was inactive.

For the compound `CSC(=Nc1ccccc1)N=C(SCc1ccccc1)N(C)C`, the result in assay [1] was inactive.

`O=C(CCCN1C(=O)/C(=C\c2ccccc2OC(F)F)SC1=S)Nc1cccnc1`: the compound was classed as inactive in assay [1] and in assay [4].

With `COc1cccc(C#Cc2ccc([C@@H]3[C@@H](C#N)N(C(=O)C4CCCCC4)[C@@H]3CO)cc2)c1`, the compound was called inactive in assay [1], in assay [2], in assay [11], in [3] and in assay [4].

As for `Cc1nc(-c2ccccc2)sc1-c1nnc(C2CC2)o1`, the fold change was 1.23 in assay [5] (Ring1 fold increase, at 7 µM); 1.31 (inactive) in [5] (at 33 µM); 1.21 in [7] (Bmi1 de-repression, at 7 µM); 1.79 (inactive) in assay [7] (at 33 µM). Further, the Fgf4 expression fold change was 0.99 in assay [6] (Fgf4 expression, at 7 µM) and 1.05 (inactive) in assay [6] (at 33 µM). The cell viability change % (negative = cytotoxic) in [8] is 1.56% (inactive). Further, the activity change, negative = inhibition in assay [9] is -14.2% (inactive); in [10] it was -0.816% (inactive).

`COc1cc(C2C3=C(COC3=O)Oc3cc4c(cc32)OCO4)cc(OC)c1O` (stereo unspecified): in [1], the result was inactive.
